Pf Dd2 growth: inhibitors of Plasmodium falciparum Dd2 growth. 4.3% of 120,000 active. P. falciparum Dd2 growth, SYBR Green, 72 h. AID 1347417. Potency, µM (titrated, usually from 28.9 µM), inactives show at the top dose activity, negative = inhibition, usual class: inhibitors; active = well fitted inhibition curve with a large enough effect;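 also: plate controls were DMSO vehicle for no effect and reference drug for full effect; nearly all actives have a fitted effect of over 65% in size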
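Readout: SYBR Green fluorescence, 485 nm excitation, 535 nm emission, after ~16 h lysis at 37C. Before that, Dd2-infected red cells (2.5% hematocrit) grew 72 h with compound, 29 uM top final concentration.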
* marks the source's active call; other numbers are inactive results; [ ] = remark or other dose. Many of the other results were omitted from the sample, so hits are more common in it than they were. Potency is read from the fitted curve at half-maximal effect.

Results for O=C(NCCc1ccc(Cl)cc1)c1nc(-c2ccc(F)cc2)c2ccccn12 ?
Pf Dd2 growth: 10.8%

What do the screens show for `Cn1cccc1CN1CCC2(Cc3ccccc3CNC2=O)C1` (stereo not drawn)?
Pf Dd2 growth: -24.5%

Results for COc1ccc2c(c1)-c1nc(NC(=O)c3ccccc3F)sc1CC2 ?
Pf Dd2 growth: -16.2%

Results for C(Cc1noc(C2CNC2)n1)OCC1CC1 ?
Pf Dd2 growth: 5.01µM*

What do the screens show for `CCc1nc2c(c(-c3ccc(Cl)cc3)n1)CN(C(=O)Cc1cccc(Cl)c1)CC2`?
Pf Dd2 growth: 4.47µM*

What do the screens show for `COc1ccccc1C(=O)NCc1ccc2c(c1)CCN2C(=O)c1cccc(C)c1`?
Pf Dd2 growth: inactive

Results for COc1ccc(NC(=O)N2CCC3(CC2)SCC(=O)N3c2ccc(F)cc2)cc1 ?
Pf Dd2 growth: inactive

How did CC1=C[C@@H](CNCc2ccccc2)[C@H](C(C)C)C[C@H]1Cc1nc2c(C)cccc2[nH]1 do in these assays?
Pf Dd2 growth: 3.55µM*

Results for COc1ccccc1CN1CCc2nc(C(=O)N3CCOCC3)oc2CC1 ?
Pf Dd2 growth: -6.5%[44.1 µM]

Results for O=C(CCC(=O)N1CC2CCCN2c2ccccc21)NCc1cccc(Cl)c1 (stereo not drawn) ?
Pf Dd2 growth: 11.5%

What do the screens show for `Cc1nc(-c2ccccc2)sc1-c1ccc(SCC(=O)Nc2cccc(C(F)(F)F)c2)nn1`?
Pf Dd2 growth: -7.8%

What do the screens show for `CCOC(=O)c1c(NC(=O)C(C)Sc2cn(CCNC(=O)c3c(F)cccc3F)c3ccccc23)sc2c1CCC2` (stereo not drawn)?
Pf Dd2 growth: 7.94µM*

What do the screens show for `CCCCc1cc(C[C@@H]2C[C@H](NC(C)=O)C2(C)C)no1`?
Pf Dd2 growth: inactive

Results for OCc1cccc(-c2ccc3ncc(Nc4ccccc4Cl)n3n2)c1 ?
Pf Dd2 growth: 3.98µM*

What do the screens show for `COC[C@@H]1CN(C(=O)c2ccc(C(C)(C)C)cc2)C[C@H]1c1nc(C)no1`?
Pf Dd2 growth: -17.4%

Results for CCN1c2cc(C(=O)NCc3cccc(Cl)c3)ccc2C(=O)N2CCCCCC21 (stereo not drawn) ?
Pf Dd2 growth: -4.2%

How did CC(C)NC(=O)C1CCN(C(=O)N2CC3CC(C2)[C@H]2CCCC(=O)N2C3)CC1 (stereo partly drawn) do in these assays?
Pf Dd2 growth: -3.8%

Results for Cc1cc(=O)n(CC(=O)N[C@H](c2ccccn2)C2CC(O)C2)nc1C (stereo partly drawn) ?
Pf Dd2 growth: -15.1%

What do the screens show for `COc1ccc(-c2cc3c(nc2-c2ccccc2)nc(C(=O)NCCN(C)C)n3C)cn1`?
Pf Dd2 growth: 7.08µM*

How did Cn1nccc1C(=O)N1CCC(N2C(=O)C(OCC3CC3)C23CCOCC3)CC1 (stereo not drawn) do in these assays?
Pf Dd2 growth: 9.6%

How did O=C(NC1CCCCC1)N1CCC(c2nnc3n2CCNC3)CC1 do in these assays?
Pf Dd2 growth: 7.3%

Results for O=C1CCC(C(=O)N2CCCn3ccnc3C2c2ccccc2)=NN1 (stereo not drawn) ?
Pf Dd2 growth: 16.6%

Results for CN1CCCCC(CC(=O)Nc2ccc(F)c(F)c2)C1=O (stereo not drawn) ?
Pf Dd2 growth: 6.1%

How did CNCC(=O)N1CCC(n2nccc2NC(=O)Nc2ccccc2Cl)CC1 do in these assays?
Pf Dd2 growth: -5.2%

How did CC(C)(C)C(=O)N1CCC(c2nn(-c3ccc(Cl)cc3)c(=O)[nH]2)CC1 do in these assays?
Pf Dd2 growth: 8.91µM*

How did Cc1ccc(CN2C[C@@H]3C(=O)N(Cc4ccc5c(c4)OCO5)C(=O)[C@@H]3C2)c(C)c1 do in these assays?
Pf Dd2 growth: 6.9%

How did COc1ccc(S(=O)(=O)N2CCC3(CC2)CC(N(C)Cc2ccccc2)CCO3)cc1 (stereo not drawn) do in these assays?
Pf Dd2 growth: 11.2µM*

Results for CN1C(=O)c2ccccc2Sc2ccc(NC(=O)COc3ccc(F)cc3)cc21 ?
Pf Dd2 growth: -0.2%

How did CCNC(=O)NCC1c2cc(OC)c(OC)cc2CCN1C(=O)Nc1ccccc1OC (stereo not drawn) do in these assays?
Pf Dd2 growth: inactive

How did Cc1ncsc1CN1CCCCCCNC(=O)[C@@H]2C[C@@H](C(=O)N3CCc4ccccc4C3)C[C@@H]21 do in these assays?
Pf Dd2 growth: 4.47µM*

What do the screens show for `CCCCS(=O)(=O)c1oc(-c2ccc(F)cc2)nc1S(=O)(=O)c1ccccc1`?
Pf Dd2 growth: -23.7%

What do the screens show for `Cc1ccc(C(=O)N2CCCC(n3cc(-c4nc(-c5ccccc5)no4)nn3)C2)s1` (stereo not drawn)?
Pf Dd2 growth: inactive

How did CC(C)CNc1ccc2c(n1)C(C)(C(=O)Nc1ccn(C)n1)CN(Cc1ccccc1)C2 (stereo not drawn) do in these assays?
Pf Dd2 growth: -14.0%[44.1 µM]

Results for CS(=O)(=O)N[C@@H]1[C@@H](NC(=O)c2ccc(Cn3ccnc3)o2)[C@H]2CCO[C@H]21 ?
Pf Dd2 growth: -4.4%

Results for Cc1cc(C)cc(NS(=O)(=O)c2ccc3[nH]cc(C(=O)NCCc4ccccc4)c(=O)c3c2)c1 ?
Pf Dd2 growth: 36.9%

How did CCc1c(C)c(C#N)c2nc3ccccc3n2c1Nc1cccc(C(F)(F)F)c1 do in these assays?
Pf Dd2 growth: 2.24µM*

What do the screens show for `Cc1nc(C2(C)CCN(C(=O)CCc3cc(Cl)no3)CC2)no1`?
Pf Dd2 growth: -4.5%

Results for COc1ccc(Cl)cc1NC(=O)c1c(NCc2ccc(C)o2)sc2c1CCCCC2 ?
Pf Dd2 growth: 14.1µM*

How did O=C(NCCc1csc(-c2cccnc2)n1)C1CC2(CCNCC2)CN1 (stereo not drawn) do in these assays?
Pf Dd2 growth: -2.9%

What do the screens show for `COc1ncccc1CN1CC[C@@H]2OCC(=O)N(Cc3ccccc3)[C@H]2CC1`?
Pf Dd2 growth: -3.4%[44.1 µM]

Results for O=S(=O)(c1cccc(C(F)(F)F)c1)N1CCC(n2cnnc2C2CC2)CC1 ?
Pf Dd2 growth: 12.1%

Results for COCC(=O)Nc1nc2c(s1)C[C@]1(C)CC[C@@H]3[C@H](OC(=O)[C@H]3C)[C@H]1[C@@H]2C ?
Pf Dd2 growth: -3.9%[44.1 µM]

What do the screens show for `O=C1CCC2(CCCN(C(=O)c3ccnc(-n4cnnc4)c3)C2)CN1CC1CC1` (stereo not drawn)?
Pf Dd2 growth: 3.1%

What do the screens show for `CN(Cc1ccccc1)Cc1ccccc1C(F)(F)F`?
Pf Dd2 growth: -15.5%[44.1 µM]

What do the screens show for `Cc1ccccc1CN1C(=O)c2ccccc2S(=O)c2ccc(C(=O)N3CCOCC3)cc21` (stereo not drawn)?
Pf Dd2 growth: inactive

How did COc1ccc(C)cc1NC(=O)CN1C(=O)NC2(CCCCC2)C1=O do in these assays?
Pf Dd2 growth: -17.0%

Results for O=C(Cn1nc2c(cc1=O)CCCCC2)NCCc1cccc(F)c1 ?
Pf Dd2 growth: 2.0%

What do the screens show for `CCOC(=O)c1nc(Nc2ccc(C(C)=O)cc2)c2ccccc2n1`?
Pf Dd2 growth: -11.1%

How did CC(C)c1ccc(NC(=O)C2CCN(C(=O)c3ccc(F)cc3)CC2)cc1 do in these assays?
Pf Dd2 growth: 19.4%

Results for CCN(Cc1ccc(C)o1)C(=O)c1cccc(CCC(C)(C)O)c1 ?
Pf Dd2 growth: 3.5%

How did Cc1ccc(S(=O)(=O)N2CCC(CC(=O)NCc3ccccc3)C2)c(C)c1 (stereo not drawn) do in these assays?
Pf Dd2 growth: inactive

What do the screens show for `O=C1CC(c2ccccc2)N(C(=O)C2CC2)CCCN(C(=O)NC2CCCCC2)CCN1` (stereo not drawn)?
Pf Dd2 growth: inactive

Results for CCc1cccc2c(C(CC(=O)NCC(C)C)c3cccc([N+](=O)[O-])c3)c[nH]c12 (stereo not drawn) ?
Pf Dd2 growth: inactive

What do the screens show for `COc1ccc(-c2cc(N3CCCC(NC(=O)c4cccc(Br)c4)C3)n[nH]2)cc1` (stereo not drawn)?
Pf Dd2 growth: 10µM*

High-throughput results (PubChem)
